TDP1 cell CPT: qHTS for Inhibitors of human tyrosyl-DNA phosphodiesterase 1 (TDP1): qHTS in cells in presence of CPT. chicken DT40 Tdp1-/-;hTDP1 cells + 20 nM CPT, ATP luminescence, 48 h. Potency, µM (series often up to 46.2 µM), for the others: at the highest dose activity change, negative = growth inhibition, hits mostly inhibitors. 420,000 tested, 12% active; note: potency is the fitted concentration of half-maximal effect; % is set by controls: 0 for no effect and ±100 for the full control effect; nearly all actives have a fitted effect of over 55% in size
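Chicken DT40 Tdp1-/- cells stably complemented with human TDP1 were seeded at 400 cells/well in medium containing 20 nM camptothecin, exposed to pin-transferred compounds, and grown at 37 °C for at least 48 hr. Viability was read as ATP luminescence.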
DT40 TDP1 no CPT: qHTS for Inhibitors of human tyrosyl-DNA phosphodiesterase 1 (TDP1): qHTS in cells in absence of CPT; DT40 Tdp1-/- hTDP1 cells, no CPT, ATP luminescence, 48 h; Potency, µM (top dose mostly 46.2 µM), for inactives: top-dose activity change, negative = growth inhibition, usual class: inhibitors; 420,000 tested, 15% active; AID 686978, 2013; note: potency is the fitted concentration of half-maximal effect; % is set by controls: 0 for no effect and ±100 for the full control effect; nearly all actives have a fitted effect of over 55% in size
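Compound effects on proliferation are scored in DT40 Tdp1-/-;hTDP1 cells in the absence of CPT. ATP levels (CellTiter-Glo luminescence) are recorded after a ≥48 hr, 37 °C incubation.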
IL1B secr inh: qHTS for Inhibitors of Inflammasome Signaling: IL-1-beta AlphaLISA Primary Screen; THP-1 LPS/ATP IL-1B secretion, AlphaLISA, 16 h; stronger effect = lower value; activity change, % at 57.5 µM; 360,000 tested, 4.7% active; AID 743279, 2014; in the data active = activity change below about -50%; inconclusive = mostly about -30% to -49%; note: % is set by controls: 0 for no effect and ±100 for the full control effect
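Secreted IL-1B measured by AlphaLISA bead assay after 16 h compound exposure of THP-1 cells; compounds (final up to 57.5 uM) added 1 h before LPS (250 ng/mL) and ATP (1.25 mM) stimulation; lower signal means less secretion.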
HepG2 tox: qHTS for Inhibitors of TGF-b: Cytotox Counterscreen | AID 588856, 2011 | Potency, µM (top dose mostly 46.1 µM), inactives show at the top dose activity change, negative = cytotoxicity, usual class: cytotoxic | HepG2 CAGA-GFP viability, ATP luminescence, 18 h | 410,000 tested, 0.76% active; note: potency is the fitted concentration of half-maximal effect
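CellTiter-Glo luminescence gave cytotoxicity after 18 hours at 37 degrees C. The cells were HepG2 CAGA-GFP in 1% FBS DMEM, stimulated with 500 pg/mL TGF-beta after compound addition. %Activity was normalised to no-cell wells (complete cell-killing) and DMSO (no toxicity), and curves were fitted and classified.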
TGFb inhibitor: qHTS for Inhibitors of TGF-b. Potency, µM (top dose mostly 46.1 µM), inactives show at the top dose activity, negative = inhibition, usual class: inhibitors. HepG2 CAGA-GFP TGF-b/SMAD3 reporter, GFP fluorescence, 18 h; TGF-beta stimulated, 500 pg/mL final. 410,000 tested, 1.2% active; note: potency is the fitted concentration of half-maximal effect; % is set by controls: 0 for no effect and ±100 for the full control effect; nearly all actives have a fitted effect of over 65% in size
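Using HEPG2 CAGA-GFP reporter cells at 1000 cells/well, we pinned test compounds, stimulated with recombinant TGF-beta (500 pg/mL final) and measured total well GFP after 18 h.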
TDP1 inh: qHTS Assay for Inhibitors of Tyrosyl-DNA Phosphodiesterase (TDP1). 350,000 tested, 0.28% active. recombinant TDP1, AlphaScreen DNA substrate cleavage. Potency, µM (series often up to 130 µM), for the others: at the highest dose activity change, negative = inhibition, actives largely listed as inhibitors. Tyrosyl-DNA phosphodiesterase 1 (Homo sapiens), Q9NUW8; note: potency is the fitted concentration of half-maximal effect; % is set by controls: 0 for no effect and ±100 for the full control effect; nearly all actives have a fitted effect of over 40% in size
Target sequence (Q9NUW8 whole entry, looked up): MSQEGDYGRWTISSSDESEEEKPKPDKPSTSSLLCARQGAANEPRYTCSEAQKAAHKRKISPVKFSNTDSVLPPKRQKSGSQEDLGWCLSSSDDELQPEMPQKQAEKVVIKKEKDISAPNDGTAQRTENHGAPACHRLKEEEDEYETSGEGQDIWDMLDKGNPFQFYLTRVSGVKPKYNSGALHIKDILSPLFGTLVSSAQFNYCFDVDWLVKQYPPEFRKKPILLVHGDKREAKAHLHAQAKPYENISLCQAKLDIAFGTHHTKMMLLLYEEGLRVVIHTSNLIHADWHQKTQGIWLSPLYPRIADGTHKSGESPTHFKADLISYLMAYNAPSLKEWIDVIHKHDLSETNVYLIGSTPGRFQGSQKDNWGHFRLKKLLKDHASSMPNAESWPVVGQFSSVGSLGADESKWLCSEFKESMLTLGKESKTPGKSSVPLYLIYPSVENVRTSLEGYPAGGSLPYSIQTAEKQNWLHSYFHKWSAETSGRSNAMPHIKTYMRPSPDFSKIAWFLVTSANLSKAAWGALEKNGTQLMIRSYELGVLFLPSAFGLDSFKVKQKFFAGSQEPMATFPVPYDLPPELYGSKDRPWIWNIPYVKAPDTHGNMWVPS
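AlphaScreen read-out: signal falls as enzyme removes the 3' tyrosine-FITC from a 5'-biotinylated DNA oligo (15 nM, 5 min, RT). Enzyme was E. coli-made recombinant Tdp1 at 1 nM, exposed to compound for 15 min beforehand; beads 10 ug/ml, 10 min.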
Starred values were filed as active, the others as inactive; ? = inconclusive; . = no result given; [ ] = another dose, or the depositor's remark. Most compounds without a hit are left out; they make up all but 18% or so of the library. Unless noted, calls come from the whole dose curve; as a rule, active = well fitted curve in the direction sought with a large enough effect; inconclusive = small, poorly fitted or top-dose-only effect, or another doubt; inactive = no such curve, though single readings can be large; an effect the other way counts as inactive or inconclusive.

SMILES	TDP1 cell CPT	DT40 TDP1 no CPT	IL1B secr inh	HepG2 tox	TGFb inhibitor	TDP1 inh
c1ccc([C@H]2NCCc3c2[nH]c2ccccc32)cc1	.	.	.	.	.	9%[21 µM]
C=CCOc1ccc(C2N3CC4(CC)CN2CC(CC)(C3)C4=O)cc1 (stereo not drawn)	?	?	-10	-11%	-2%	0%
COc1ccc(C2=C(N3CCN(c4cccc(C)c4C)CC3)c3ccccc3C2=O)cc1	16µM*	?	.	-5%	0%	12%
COc1ccccc1CCN1CCCC(CN(C)C(=O)CCC(N)=O)C1 (stereo not drawn)	-15%	14%	-6	-14%	-10%	.
C=C(c1ccccc1Cl)[n+]1ccccc1	12µM*	7.3µM*	12	3%	-9%	.
COc1cc(C2C(C(=O)Nc3ccccc3)=C(C)Nc3nnnn32)cc(OC)c1OC (stereo not drawn)	5%	12µM*	.	0%	9%	.
Cc1cc(C(=O)OCC(=O)NC2CC2)c2ccccc2n1	-3%	17%	14	-3%	8%	0%
CCOC(=O)Cn1nc(/C=C/c2ccc(OC)cc2)ccc1=O	-19%	-27%	-29	-16%	-2%	.
NCCC(=O)[N-][C@@H](Cc1cnc[nH]1)C(=O)O.[Zn]	-1%	3%	.	.	.	.
CC(C)n1cc(/C=C2/NC(=O)N(c3cccc(Cl)c3)C2=O)c2ccccc21	26µM*	?	0	-19%	-12%	-2%
CC1CCN(C(C)C(=O)Nc2cc(S(=O)(=O)N3CCCCC3)ccc2Cl)CC1 (stereo not drawn)	?	?	-17	3%	8%	-10%
CCc1nn(C(C)C(=O)N2CCN(c3cccc(C(F)(F)F)c3)CC2)c(=O)c2cc3occc3n12 (stereo not drawn)	?	23µM*	.	-2%	-15%	5%
CC(C)(C)c1ccc(NC(=O)c2cc(C3CCCN(S(=O)(=O)c4cccc5cccnc45)C3)on2)cc1 (stereo not drawn)	23µM*	12µM*	39	-37%	-22%	.
O=C(CCCN1C(=O)S/C(=C\C=C\c2ccccc2)C1=O)Nc1ccc(C(=O)O)cc1	-11%	1%	-29	-11%	?	35µM*
O=C(Cn1cnc2c(oc3ccccc32)c1=O)Nc1ccccc1C(F)(F)F	0%	-4%	.	-2%	3%	3%
Cc1nnc(SCc2ccccc2Cl)c2cc3occc3n12	?	16µM*	.	-56%	?	10%
COCCn1c(C)cc(C(=O)COC(=O)c2ccccc2Br)c1C	-19%	?	12	2%	12%	5%
C/C(=N\N(c1ccccc1)c1ccccc1)c1ccc(O)cc1	5%	-11%	-63*	-52%	?	11%
O=S(=O)(c1ccccc1)N1CCC(n2nnc3cc(F)ccc32)CC1	?	-14%	-5	-15%	26%	6%
O=S(=O)(c1cccc(C(F)(F)F)c1)N1CCN(C(=S)NC2CC2)CC1	-2%	0%	12	-1%	1%	4%
Cc1cccc(N2CCN(C(c3ccccc3)c3nnnn3C(C)(C)C)CC2)c1C (stereo not drawn)	?	23µM*	-12	-30%	3%	1%
Cc1ccccc1NC(=O)c1sc2nc3c(cc2c1N)CCCC3	?	3.3µM*	.	-21%	.	.
O=C(NCc1nc2ccccc2[nH]1)C1=C[C@H](c2coc3ccccc3c2=O)C[C@H](OCCCCO)O1	21µM*	?	-26	-1%	-9%	.
Cc1cccc(CN2C(=O)N(c3ccc(C(C)C)cc3)S(=O)(=O)c3ccccc32)c1	?	23µM*	.	-6%	0%	0%
COc1cccc(CN2CCN(C(=O)c3cccc4ccccc34)CC2)c1	-2%	11%	-18	-1%	?	.
SMILES	TDP1 cell CPT	DT40 TDP1 no CPT	IL1B secr inh	HepG2 tox	TGFb inhibitor	TDP1 inh
Cc1ccc(C)c(N2CC(C(=O)OCC(=O)Nc3cc(C)on3)CC2=O)c1 (stereo not drawn)	-2%	-4%	-7	-12%	-4%	4%
CCOC(=O)C1=C(CS(=O)(=O)c2ccc(OC)c(Cl)c2)NC(=O)NC1c1cccc(OC)c1 (stereo not drawn)	?	?	.	-40%	-3%	6%
COc1ccccc1NC(=S)NCc1ccccn1	2.3µM*	4.1µM*	0	-26%	-21%	0%
O=[N+]([O-])c1ccc(Nc2nc(NCCN3CCOCC3)nc(Nc3ccc(I)cc3)n2)cc1	7.1µM*	4.5µM*	.	-44%	6%	.
COc1ccc(NC(=O)c2ccc(S(=O)(=O)N(C)c3ccccc3)cc2)cn1	15µM*	?	-30	-23%	-4%	4%
CN(C)CCCCSC(=N)N	1%	-26%	.	.	.	-3%[56.1 µM]
COC(=O)c1sccc1S(=O)(=O)N(CC(=O)NCc1ccc(C)cc1)c1ccc(Cl)cc1	?	?	.	-6%	1%	6%
COc1cccc(-n2nnnc2SCC(=O)Nc2cccc(NC(C)=O)c2)c1	-19%	-19%	?	-2%	-8%	6%
Cc1cccc(N(CC(O)Cn2c3ccccc3c3ccccc32)S(=O)(=O)c2ccc(F)cc2)c1 (stereo not drawn)	21µM*	8.2µM*	.	-99%	?	1%
Cc1ccc(C)c(N2CN(CCC3=CCCCC3)CNC2=S)c1	?	21µM*	?	-39%	?	5%
Cc1ccc(-n2nc3c(=O)n(C(C)C(=O)NCc4ccccc4Cl)nc(C)c3c2C)cc1 (stereo not drawn)	?	?	-3	-26%	?	1%
COC(=O)c1ccc(NC(=O)c2cn(-c3ccccc3)nc2-c2ccncc2)cc1	?	?	0	7.1µM*	8%	.
Fc1cc(Br)ccc1NC(=S)Nc1ccccc1	-8%	?	0	-40%	?	-1%
CC(C)c1ccc(N2C(=O)N(Cc3ccccc3Cl)c3ccccc3S2(=O)=O)cc1	?	18µM*	.	-11%	-24%	2%
